In PubChem BioAssay one finds composite z-score and z-score data, which are given here for 4 molecules.

Calls of active or inactive are those of the source.

The subject of test [1] is Wnt5a (protein binding on small-molecule microarray). Kind of test: small molecules binding Wnt5a protein – biophysical, small-molecule microarray, 635/667 nm fluorescence, primary screen (AID 1142).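 Further: fluorescence read at 667 nm with signal to noise per printed feature.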 The following applies: 635 nm fluorescence, higher = more signal.
Test [2] is described as follows: ATP-based viability of Huh7 replicon cells – cell-based, CellTiter-Glo luminescence, basal, 48 h, cytotoxicity control for HCV replication inhibitor project, primary screen (AID 1143).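 Further: Huh7 hepatoma cells carrying a hepatitis C replication reporter with no stimulus; test concentration not given here.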 Conditions: higher = more signal, called active from +8 up or from −8 down. For orientation: A replicon is a self-replicating genome or part of one, used to study replication in cells.

The nature of test [3]: basal CRE-LacZ reporter activity in PC12 – cell-based, unstimulated, primary screen (AID 1145). Conditions: no forskolin, luminescence, 4.5 h, higher = more signal, called active from +8 up or from −8 down.
The nature of test [4]: forskolin-driven CRE-LacZ activity in PC12 – cell-based, CRE-LacZ reporter, forskolin-stimulated, primary screen (AID 1146).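 Further: PC12 cells with 6xCRE LacZ reporter stimulated by forskolin 10 µM; beta-galactosidase reporter signal reflecting CREB driven transcription.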 The following applies: luminescence, 4.5 h, higher = more signal, called active from +8 up or from −8 down.
The target in test [5] is Streptavidin (Streptomyces avidinii) (UniProt P22629). The experiment in a line: compounds binding control protein streptavidin – biophysical, small-molecule microarray, 635/667 nm fluorescence, artefact control for SMM compound annotation, primary screen (AID 1147).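 Further: signal reflects streptavidin binding to arrayed compounds as a control protein.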 Conditions: higher = more signal.
Test [6] in a line: probe aInhba binding on compound microarray – biochemical, small-molecule microarray, 635/667 nm fluorescence, primary screen (AID 1148).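 Further: score merges 667nm spot fluorescence with signal-to-noise for antibody binding to printed compounds.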 The following applies: higher = more signal.
Test [7] concerns the target Torsin-1A (Homo sapiens) (UniProt O14656). The experiment in a line: TOR1A wild-type binding on microarray – cell lysate, small-molecule microarray, lysate, 635/667 nm, primary screen (AID 1149). The following applies: COS7 hTOR1A-WT lysate, 635 nm fluorescence, higher = more signal.
The target is the same in test [8]. The experiment in a line: torsin A mutant lysate binding on microarrays – cell lysate, small-molecule microarray, COS7 lysate, 635/667 nm fluorescence, primary screen (AID 1150).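 Further: score pools 667 nm emission and signal to noise measuring lysate protein binding.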 Conditions: COS7 hTOR1A mutant lysate, 635 nm fluorescence, higher = more signal.
Test [9] relates to Sonic hedgehog protein (Shh). Kind of test: Sonic hedgehog microarray binding compounds – biochemical, small-molecule microarray, 635/667 nm fluorescence, primary screen (AID 1151).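 Further: Shh protein binding to compounds spotted on small-molecule microarray slides; score combines spot fluorescence intensity with signal-to-noise across triplicate slides.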 Conditions: 635 nm fluorescence, higher = more signal.
Test [10] is described as follows: optical density shifts of acrAB sulA E. coli – strain DRC41, OD650, 48 h, E. coli filamentation inducer project, primary screen (AID 1152).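 Further: E. coli MC1000 strain DRC41 lacking acrAB efflux pump and sulA.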 The following applies: higher = more signal, called active from +8 up or from −8 down.
A short description of test [11]: probe aLefty1 binding on compound microarray – biochemical, small-molecule microarray, 635/667 nm fluorescence, primary screen (AID 1153).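 Further: score merges spot fluorescence with signal-to-noise ratio from the scanned slide images.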 Conditions: higher = more signal.
Test [12] can be described thus: plasmodial surface anion channel blockers, osmotic lysis – cell-based, P. falciparum Indochina, OD700, 1 h, primary screen (AID 1154). The following applies: P. falciparum Indochina infected RBC osmotic lysis, higher = more signal, called active from +8 up or from −8 down.
The nature of test [13]: plasmodial surface anion channel blockers, osmotic lysis – cell-based, P. falciparum Indochina, OD700, 2 h, primary screen (AID 1155).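 Further: lysis reports solute entry through the parasite surface anion channel PSAC.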 The following applies: P. falciparum Indochina infected erythrocytes, higher = more signal, called active from +8 up or from −8 down.
A short description of test [14]: changes in parasitized red cell lysis, either direction – P. falciparum Indochina, OD700, 3 h, PSAC antagonist project, primary screen (AID 1156). Conditions: P. falciparum-infected erythrocytes, osmotic lysis, higher = more signal, called active from +8 up or from −8 down.
The nature of test [15]: plasmodial surface anion channel blockers, osmotic lysis – cell-based, P. falciparum Indochina, OD700, 18 h, primary screen (AID 1157). The following applies: P. falciparum Indochina infected erythrocytes, osmotic lysis OD700, 18 h; higher = more signal, called active from +8 up or from −8 down.
Test [16] in a line: S6 kinase pathway phospho-S6 level changes – cell-based, A549, cytoblot, luminescence, serum-stimulated, primary screen (AID 1158).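 Further: serum-stimulated A549 lung adenocarcinoma cells; signal is phosphorylated S6 detected by cytoblot immunostaining with HRP secondary.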 The following applies: 5 h, higher = more signal.
Test [17] concerns the target NADPH oxidase 2 (Homo sapiens) (UniProt P04839). Kind of test: compounds shifting NOX2 Amplex Red fluorescence – cell-based, HEK293-NOX2, PMA-stimulated, NOX inhibitor project, primary screen (AID 1159). Further: test concentration not given here. The following applies: 45 min, higher = more signal, called active from +8 up or from −8 down.
Test [18] has as its target NADPH oxidase 4 (Homo sapiens) (UniProt Q9NPH5). The experiment in a line: compounds shifting NOX4 Amplex Red fluorescence – cell-based, HEK293-NOX4, tetracycline-induced, NOX inhibitor project, primary screen (AID 1160). Conditions: HEK293-NOX4, Amplex Red H2O2 fluorescence, 45 min; higher = more signal, called active from +8 up or from −8 down.
Test [19] concerns the target NADPH oxidase 5 (Homo sapiens) (UniProt Q96PH1). The experiment in a line: compounds shifting NOX5 Amplex Red fluorescence – cell-based, HEK293-NOX5, NOX inhibitor project, primary screen (AID 1161). Conditions: HEK293-NOX5, ionomycin, 45 min, higher = more signal.
A short description of test [20]: compound effects on lung adenocarcinoma cell viability – A549, calcein-AM fluorescence, 48 h, basal, profiling panel (AID 1162). Further: test concentration not given here. Conditions: higher = more signal.

Chain of NADPH oxidase 2 (Homo sapiens) (P04839 whole entry, looked up): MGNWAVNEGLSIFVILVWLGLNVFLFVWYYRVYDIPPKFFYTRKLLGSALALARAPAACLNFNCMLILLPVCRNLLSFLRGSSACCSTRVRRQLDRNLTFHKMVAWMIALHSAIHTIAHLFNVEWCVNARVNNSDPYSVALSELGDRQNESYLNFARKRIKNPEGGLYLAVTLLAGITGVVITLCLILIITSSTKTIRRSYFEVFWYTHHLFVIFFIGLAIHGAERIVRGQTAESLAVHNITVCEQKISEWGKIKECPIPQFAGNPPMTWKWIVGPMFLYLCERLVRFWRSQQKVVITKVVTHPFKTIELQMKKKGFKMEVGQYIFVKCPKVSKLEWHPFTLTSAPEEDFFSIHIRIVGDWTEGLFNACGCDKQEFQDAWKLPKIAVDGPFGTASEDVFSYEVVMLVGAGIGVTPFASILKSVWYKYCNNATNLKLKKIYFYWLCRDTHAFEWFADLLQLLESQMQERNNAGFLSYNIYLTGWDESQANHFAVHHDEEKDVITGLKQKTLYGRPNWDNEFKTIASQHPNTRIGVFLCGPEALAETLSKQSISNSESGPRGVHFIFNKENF
Chain of NADPH oxidase 4 (Homo sapiens) (Q9NPH5 whole entry, looked up): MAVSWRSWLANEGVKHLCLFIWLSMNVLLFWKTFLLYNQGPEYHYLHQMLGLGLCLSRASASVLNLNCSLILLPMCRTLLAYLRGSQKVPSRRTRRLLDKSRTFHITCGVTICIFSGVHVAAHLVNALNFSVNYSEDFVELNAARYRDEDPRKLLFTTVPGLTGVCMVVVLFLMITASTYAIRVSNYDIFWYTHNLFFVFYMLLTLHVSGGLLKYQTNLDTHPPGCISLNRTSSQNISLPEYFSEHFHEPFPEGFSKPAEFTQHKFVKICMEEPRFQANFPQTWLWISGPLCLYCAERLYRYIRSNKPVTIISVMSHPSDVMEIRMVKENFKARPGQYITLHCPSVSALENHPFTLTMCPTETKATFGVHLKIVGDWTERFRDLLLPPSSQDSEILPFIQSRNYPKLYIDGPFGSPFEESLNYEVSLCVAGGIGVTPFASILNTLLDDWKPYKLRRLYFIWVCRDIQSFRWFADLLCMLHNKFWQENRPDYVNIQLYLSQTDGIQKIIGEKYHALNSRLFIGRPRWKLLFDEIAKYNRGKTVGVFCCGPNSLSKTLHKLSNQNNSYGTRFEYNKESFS
Chain of Streptavidin (Streptomyces avidinii) (P22629 whole entry, looked up): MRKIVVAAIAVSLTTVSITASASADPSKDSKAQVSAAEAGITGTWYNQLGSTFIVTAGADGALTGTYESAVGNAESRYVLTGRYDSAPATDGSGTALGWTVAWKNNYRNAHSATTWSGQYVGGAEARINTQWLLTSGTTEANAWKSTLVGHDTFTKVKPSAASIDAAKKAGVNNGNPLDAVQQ
Chain of Torsin-1A (Homo sapiens) (O14656 whole entry, looked up): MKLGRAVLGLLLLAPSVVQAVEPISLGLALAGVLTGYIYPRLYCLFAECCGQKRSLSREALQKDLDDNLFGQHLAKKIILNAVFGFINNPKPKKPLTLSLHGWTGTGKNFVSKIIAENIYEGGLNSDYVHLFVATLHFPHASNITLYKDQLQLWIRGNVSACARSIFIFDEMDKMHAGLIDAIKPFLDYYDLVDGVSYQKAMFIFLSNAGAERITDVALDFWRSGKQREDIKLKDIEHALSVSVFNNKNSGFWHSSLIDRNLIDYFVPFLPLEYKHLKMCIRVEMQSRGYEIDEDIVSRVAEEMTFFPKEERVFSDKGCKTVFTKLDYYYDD
Chain of NADPH oxidase 5 (Homo sapiens) (Q96PH1 whole entry, looked up): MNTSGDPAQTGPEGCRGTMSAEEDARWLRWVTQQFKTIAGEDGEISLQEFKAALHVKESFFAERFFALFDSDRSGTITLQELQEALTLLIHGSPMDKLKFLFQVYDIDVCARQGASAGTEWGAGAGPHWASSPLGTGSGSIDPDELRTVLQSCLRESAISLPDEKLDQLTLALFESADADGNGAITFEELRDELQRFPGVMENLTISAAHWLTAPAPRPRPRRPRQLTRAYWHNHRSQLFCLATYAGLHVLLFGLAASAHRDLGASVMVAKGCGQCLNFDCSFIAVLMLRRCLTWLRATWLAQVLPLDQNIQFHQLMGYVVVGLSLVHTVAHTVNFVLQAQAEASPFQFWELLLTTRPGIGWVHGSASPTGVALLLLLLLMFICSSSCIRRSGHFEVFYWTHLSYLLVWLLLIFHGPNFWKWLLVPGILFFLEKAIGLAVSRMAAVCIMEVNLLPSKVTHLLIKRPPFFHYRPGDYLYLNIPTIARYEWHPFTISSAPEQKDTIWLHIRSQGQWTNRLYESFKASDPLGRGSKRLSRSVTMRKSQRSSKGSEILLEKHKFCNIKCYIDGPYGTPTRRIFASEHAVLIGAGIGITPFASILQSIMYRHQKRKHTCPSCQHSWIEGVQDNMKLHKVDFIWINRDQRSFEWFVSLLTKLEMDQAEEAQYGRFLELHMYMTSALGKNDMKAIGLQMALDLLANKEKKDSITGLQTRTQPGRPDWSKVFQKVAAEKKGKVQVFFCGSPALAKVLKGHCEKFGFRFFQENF

On to `CC(C)C(=C=CC[C@H](O)c1ccc(OCCO)cc1)C[C@H](O)COCc1ccccc1`, for which the composite z-score is 0.317 in test [1]; 0.192 in test [5]; -0.0986 in test [6]; 1.11 with Torsin-1A (Homo sapiens) [7]; 1.42 with Torsin-1A (Homo sapiens) [8]; 1.96 in test [9]. The molecule further had a composite z-score in test [11] of 0.0751. For the same molecule, the z-score in [2] was -3.34 (inactive); in test [3] it was 12.1 (active); in test [4], -0.14 (inactive); in test [10], 0.811 (inactive); in test [12], 20.1 (active); in test [13] it was 4.54 (inactive). Also, the z-score in test [14] was 1.7 (inactive); in [15], 0.923 (inactive); in test [16], -0.474; in test [17], -0.557 (inactive); in test [18] it was -0.142 (inactive); in test [19], -1.87. In addition, the z-score in test [20] was 0.153.
Regarding `Cc1ccc(N2C(=O)c3ccccc3[C@](C)(C(=O)NCC(F)(F)F)[C@@H]2c2ccc(CO)cc2)nc1`, the composite z-score in test [1] is -0.318; in test [5], -0.763; in test [6] it was -0.179; with Torsin-1A (Homo sapiens) [7], -1.08; in the test with Torsin-1A (Homo sapiens) [8], -0.727; in test [9], -1.46. Moreover, the composite z-score in test [11] is -0.147. In addition, the z-score in test [2] is -1.01 (inactive); in [3], 0.234 (inactive); in test [4], -1.31 (inactive); in test [10], 1.49 (inactive); in test [12], 0.57 (inactive); in test [13], 0.253 (inactive). The z-score was -0.317 (inactive) in [14]; 0.127 (inactive) in test [15]; 0.654 in test [16]; -0.103 (inactive) in [17]; -1.56 (inactive) in test [18]; 1.22 in test [19]. Also, the z-score in [20] was 0.708.
`COCCOC(=O)N1C(=O)[C@@]2(c3cc(C#CCNC(N)=O)ccc31)[C@H](C(=O)NC[C@H](O)c1ccccc1)[C@H]1C(=O)O[C@H](c3ccccc3)[C@H](c3ccccc3)N1[C@@H]2c1ccc(O)cc1`: the composite z-score is 0.226 in test [1]; 0.0489 in test [5]; -0.128 in test [6]; 0.397 in the test with Torsin-1A (Homo sapiens) [7]; 0.393 with Torsin-1A (Homo sapiens) [8]; 0.746 in test [9]. The composite z-score in test [11] is -0.196. For the same molecule, the z-score in test [2] was -1.19 (inactive); in test [3] it was -1.02 (inactive); in test [4], -0.899 (inactive); in test [10] it was 2.05 (inactive); in test [12] it was 0.532 (inactive); in test [13] it was -1.33 (inactive). In addition, the z-score in [14] is 0.527 (inactive); in [15], -1.55 (inactive); in test [16], 1.57; in [17], 1.46 (inactive); in test [18] it was 0.692 (inactive); in test [19] it was 0.776. For the same molecule, in [20], the z-score is 0.834.
With `CC(=O)NCCCC[C@@H]1NC(=O)[C@@H]2C[C@H](C(=O)O)[C@H](c3cccc(OCCO)c3)N2C1=O`, the composite z-score was 0.45 in test [1]; 0.397 in test [5]; -0.0403 in test [6]; 0.911 with Torsin-1A (Homo sapiens) [7]; 0.903 with Torsin-1A (Homo sapiens) [8]; 2.12 in test [9]. In [11], this molecule had a composite z-score of -0.138. Besides, the z-score is -0.533 (inactive) in test [2]; 0.151 (inactive) in test [3]; -0.741 (inactive) in [4]; 0.733 (inactive) in test [10]; 0.495 (inactive) in test [12]; 0.373 (inactive) in test [13]. For the same molecule, the z-score in test [14] was -1.49 (inactive); in test [15], 0.0814 (inactive); in test [16] it was 0.264; in test [17], -1.16 (inactive); in test [18], -0.282 (inactive); in test [19], -0.948. Further, the z-score in test [20] was 0.0822.
